# Assay results as given in PubChem BioAssay (NCI).
# Values joined by “and” are separate entries in the source; they are usually repeats but may differ in a detail not shown here. Equal entries are not always repeated. The panel holds about 83,000 compounds, 20% with a hit somewhere; the sample as a whole holds those more often.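 The endpoint reported here, percent growth, reads 100 for growth as untreated, 0 for no net growth and -100 for all cells dead.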 Active and inactive are the calls of the source. Rule for the calls: active = growth percent below 10; inactive = the rest.
# Test system: HL-60(TB) leukemia
# Test: NCI-60 one-dose screen, 48 h (100 = growth as untreated, 0 = no growth, -100 = all killed)
# Conditions: 10 µM unless noted
row,SMILES,growth
1,COc1ccc(-c2nn(-c3cccc(Cl)c3)cc2C=C(C#N)C#N)cc1,-36.7% (active)
2,C/C(=C(/c1ccc(Cl)cc1)c1ccc(OCCN2CCCC2)cc1)c1ccc(Cl)cc1,69.5% (inactive)
3,O=C1CCN(Cc2ccccc2)C(=S)N1,86.8% (inactive) and 113% (inactive)
4,CCN1CCN(CCNc2nccc(-c3c(-c4cccc(O)c4)nc4sccn34)n2)S1(=O)=O,64% (inactive) and 91.9% (inactive)
5,CCC(C)(O)c1ccc(C)cc1 (configuration not stated),97.3% (inactive)
6,C=C(C)[C@@H]1CC[C@]2(C(=O)NCCNCCN)CC[C@]3(C)[C@H](CC[C@@H]4[C@@]5(C)C/C(=C/c6ccncc6)C(=O)C(C)(C)[C@@H]5CC[C@]43C)[C@@H]12,74.1% (inactive)
7,CC(=O)O[C@H]1CC[C@@]2(C)[C@@H](CC[C@@H]3[C@@H]2CC[C@]2(C)C=C(C=O)C[C@@H]32)C1,-37.5% (active)
8,C=C(C)[C@@H]1CC[C@]2(C(=O)NCCNCCNC(=O)OC(C)(C)C)CC[C@]3(C)[C@H](CC[C@@H]4[C@@]5(C)CCC(=O)C(C)(C)[C@@H]5CC[C@]43C)[C@@H]12,-14.3% [100 µM] (active)
9,C=C1[C@@H](O)C[C@H]2C(C)(C)C[C@H](Cl)C[C@]2(C)[C@H]1C[C@H](O)[C@H]1CC(=O)NC1=O,-26% (active)
10,Cc1ccc(Nc2nnc(-c3cc(-c4ccncc4)n(-c4ccccc4)n3)s2)cc1,66.3% (inactive)
11,CS(=O)(=O)OCCN(CCOS(C)(=O)=O)c1ccc(/C=N/Nc2ccc([N+](=O)[O-])cc2[N+](=O)[O-])cc1,71.6% (inactive)
12,OCc1cccnc1,117% (inactive)
13,O=C(Nc1ccc(I)cc1F)c1cc(Cl)ccc1O,-44.3% (active)
14,[B-][N+](CC)(CC)c1ccccc1,45.6% (inactive)
15,NC(=O)c1cccc(-n2ccc3cc(NC(=O)Nc4ccc(Cl)c(C(F)(F)F)c4)ccc32)n1,99.3% (inactive)
16,COc1ccc(NC(=O)c2ccoc2COc2ccccc2)cc1,96.9% (inactive)
17,Cc1nc(NC(=O)N2CCC[C@H]2C(N)=O)sc1-c1ccnc(C(C)(C)C(F)(F)F)c1,24% (inactive)
18,COc1ccc(-c2nn(-c3cccc(NC(=O)c4ccc(Cl)c(Cl)c4)c3)cc2-c2ccncc2)cc1Cl,89.1% (inactive)
19,Cc1ccc(C2=Nc3c(N)ncnc3NC(c3cccc(Nc4ccnc5cc(C(F)(F)F)ccc45)c3)C2)cc1 (configuration not stated),0.514% (active)

row,SMILES,growth
1,Cc1cc(OC(=O)c2ccc([N+](=O)[O-])cc2)nc2[nH]c(=O)sc12,99.5% (inactive)
2,C=CCSc1nnc(NC(=O)CCl)s1,91.5% (inactive)
3,CCCCCCCCCCCCSC(=NC)NC,-37.6% (active) and 38.4% (inactive)
4,COc1ccc(-c2nc3sccn3c2/C=C/C(=O)c2ccc3c(c2)OCO3)cc1,79.6% (inactive)
5,COc1ccc(-c2ccc(NC(=O)Nc3cccc(C(F)(F)F)c3)c(C)n2)cc1,49.7% (inactive)
6,COC(c1ccc2c(c1)OCO2)C(C)Br (configuration not stated),94.7% (inactive)
7,C[n+]1c2ccccc2c(NC2CCNCC2)c2[nH]c3ccccc3c21,61.4% (inactive)
8,O=C(Nc1cccc(-n2cc(-c3ccncc3)c(-c3ccc(O)c(Cl)c3)n2)c1)Nc1ccc(Cl)c(Cl)c1,-13.2% (active)
9,O=c1[nH]c([C@@H]2CCCN2)nc2c1oc1ccc(Cl)cc12,101% (inactive)
10,N#CC(C#N)=C1NC(c2ccccc2)=C(c2ccccc2)C(c2ccccc2Cl)=C1C#N,79.2% (inactive)
11,COc1cc(-c2nc3sc4c(c3c(=O)[nH]2)CCCCCC4)cc(OC)c1OC,-19.3% (active)
12,CC1CCN(S(=O)(=O)c2ccc(S(=O)(=O)N3CCCC(c4nc5c(nnn5Cc5cccc(Cl)c5)c(=O)[nH]4)C3)cc2)CC1 (configuration not stated),16.1% (inactive)
13,COc1ccc2c(c1)C(=O)c1c-2c(OCCN(C)C)nc2cc(OC)c(OC)cc12,89.9% (inactive)
14,C[C@]12CC[C@@H]3c4ccc(O)cc4C[C@@H](O)[C@H]3[C@@H]1CC[C@@H]2O,101% (inactive)
15,CCCCCCCCCCCC(=O)OCCNC(=O)C[n+]1ccccc1,100% (inactive)
16,CC(C)(C)CC(C)(C)c1ccc(OCCOCCSC(=N)N)cc1,-51.7% (active)
17,Nc1c(N)c2ccccc2c2ccccc12,104% (inactive)
18,COC(=O)Nc1nc2ccc(Sc3ccccc3)cc2[nH]1,-5.94% (active)
